# Data reported in paper PMC7862700, “An all-to-all approach to the identification of sequence-specific readers for epigenetic DNA modifications on cytosine”.
# Legend:
# Assay in all cases: DAPPL (digital affinity profiling via proximity ligation, sequencing); 10 mM Tris-HCl pH 7.5, 50 mM NaCl, 1 mM DTT, 4% glycerol, room temperature, 30 min; GST-TFs on glutathione beads, 16-mer random dsDNA library, 0.1% formaldehyde crosslink after washing; high values mean tight binding
# Conditions in all cases: protein: recombinant; tags: N-terminal GST; dsDNA, one strand shown
# FLI1 = biological target: T1, FLI1 (Homo sapiens, UniProt Q01543 1-452)
# T1 sequence: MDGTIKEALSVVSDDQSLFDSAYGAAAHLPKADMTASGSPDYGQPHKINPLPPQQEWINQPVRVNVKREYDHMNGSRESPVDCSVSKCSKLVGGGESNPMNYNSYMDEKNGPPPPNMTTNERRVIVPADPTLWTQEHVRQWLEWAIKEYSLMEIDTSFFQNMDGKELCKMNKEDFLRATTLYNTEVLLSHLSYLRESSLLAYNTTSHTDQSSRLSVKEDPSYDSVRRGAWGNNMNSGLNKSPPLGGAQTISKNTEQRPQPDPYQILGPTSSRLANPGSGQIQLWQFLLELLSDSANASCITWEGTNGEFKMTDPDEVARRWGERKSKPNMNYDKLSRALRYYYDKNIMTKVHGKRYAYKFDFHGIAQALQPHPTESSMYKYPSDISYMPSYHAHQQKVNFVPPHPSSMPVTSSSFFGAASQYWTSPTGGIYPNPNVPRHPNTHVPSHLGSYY
# Outline: (§1)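 Pools were built from human transcription factors expressed in yeast as GST fusions, captured on glutathione beads and DNA-barcoded, along with a tag-only sample. Incubation with 200 nmole of a 16-mer random double-stranded DNA library lasted 30 min at room temperature in Tris/NaCl/DTT/glycerol buffer, and was followed by washing, 0.1% formaldehyde crosslinking, proximity ligation, PCR amplification and Illumina NextSeq500 sequencing. Binding signal is the quotient of each hexamer's read frequency for a factor and its frequency for the tag-only sample.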
# ELK1 = biological target: T2, ELK1 (Homo sapiens, UniProt P19419 1-428)
# T2 sequence: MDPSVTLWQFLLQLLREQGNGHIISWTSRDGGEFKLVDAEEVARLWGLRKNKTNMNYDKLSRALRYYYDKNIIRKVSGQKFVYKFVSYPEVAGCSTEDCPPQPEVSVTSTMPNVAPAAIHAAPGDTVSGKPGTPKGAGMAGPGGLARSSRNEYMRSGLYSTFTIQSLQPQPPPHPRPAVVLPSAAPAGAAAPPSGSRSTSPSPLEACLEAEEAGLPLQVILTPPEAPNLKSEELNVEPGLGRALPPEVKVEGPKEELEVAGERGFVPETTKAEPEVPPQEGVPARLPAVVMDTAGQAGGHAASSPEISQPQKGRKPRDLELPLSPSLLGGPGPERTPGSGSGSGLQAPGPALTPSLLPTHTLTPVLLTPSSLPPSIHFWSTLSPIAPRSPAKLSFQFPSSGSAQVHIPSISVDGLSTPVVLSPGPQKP
# Outline: as §1
# GABPA = biological target: T3, GABPA (Homo sapiens, UniProt Q06546 1-454)
# T3 sequence: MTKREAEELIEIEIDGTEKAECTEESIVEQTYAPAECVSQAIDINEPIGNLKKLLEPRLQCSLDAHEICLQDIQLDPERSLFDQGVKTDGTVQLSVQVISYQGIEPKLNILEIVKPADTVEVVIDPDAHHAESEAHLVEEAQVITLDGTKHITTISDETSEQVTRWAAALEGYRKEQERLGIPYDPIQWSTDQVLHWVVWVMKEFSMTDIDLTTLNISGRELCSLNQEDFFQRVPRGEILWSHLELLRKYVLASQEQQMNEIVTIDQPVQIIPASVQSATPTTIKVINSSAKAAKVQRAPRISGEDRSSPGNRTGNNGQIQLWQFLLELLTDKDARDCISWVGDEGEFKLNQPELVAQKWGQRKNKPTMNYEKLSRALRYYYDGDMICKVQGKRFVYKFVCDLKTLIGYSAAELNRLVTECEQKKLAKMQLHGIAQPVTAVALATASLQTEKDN
# Outline: as §1
# ERG = biological target: T4, ERG (Homo sapiens, UniProt P11308 1-479)
# T4 sequence: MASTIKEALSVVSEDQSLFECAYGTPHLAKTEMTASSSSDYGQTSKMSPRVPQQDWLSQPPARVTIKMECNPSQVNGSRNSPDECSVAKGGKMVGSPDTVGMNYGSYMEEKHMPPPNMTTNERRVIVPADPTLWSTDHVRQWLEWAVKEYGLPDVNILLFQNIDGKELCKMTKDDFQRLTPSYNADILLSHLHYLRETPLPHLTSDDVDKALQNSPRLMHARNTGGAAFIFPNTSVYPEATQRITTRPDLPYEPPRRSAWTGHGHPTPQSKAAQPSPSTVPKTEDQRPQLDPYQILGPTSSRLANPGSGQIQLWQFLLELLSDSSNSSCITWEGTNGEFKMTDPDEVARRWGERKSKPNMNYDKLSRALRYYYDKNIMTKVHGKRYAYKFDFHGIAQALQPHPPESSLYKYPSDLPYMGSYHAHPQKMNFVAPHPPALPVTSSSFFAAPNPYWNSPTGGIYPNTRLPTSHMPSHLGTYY
# Outline: as §1
# ELF1 = ELF1 (Homo sapiens, UniProt P32519 1-619)
# Chain of ELF1 (P32519 whole entry): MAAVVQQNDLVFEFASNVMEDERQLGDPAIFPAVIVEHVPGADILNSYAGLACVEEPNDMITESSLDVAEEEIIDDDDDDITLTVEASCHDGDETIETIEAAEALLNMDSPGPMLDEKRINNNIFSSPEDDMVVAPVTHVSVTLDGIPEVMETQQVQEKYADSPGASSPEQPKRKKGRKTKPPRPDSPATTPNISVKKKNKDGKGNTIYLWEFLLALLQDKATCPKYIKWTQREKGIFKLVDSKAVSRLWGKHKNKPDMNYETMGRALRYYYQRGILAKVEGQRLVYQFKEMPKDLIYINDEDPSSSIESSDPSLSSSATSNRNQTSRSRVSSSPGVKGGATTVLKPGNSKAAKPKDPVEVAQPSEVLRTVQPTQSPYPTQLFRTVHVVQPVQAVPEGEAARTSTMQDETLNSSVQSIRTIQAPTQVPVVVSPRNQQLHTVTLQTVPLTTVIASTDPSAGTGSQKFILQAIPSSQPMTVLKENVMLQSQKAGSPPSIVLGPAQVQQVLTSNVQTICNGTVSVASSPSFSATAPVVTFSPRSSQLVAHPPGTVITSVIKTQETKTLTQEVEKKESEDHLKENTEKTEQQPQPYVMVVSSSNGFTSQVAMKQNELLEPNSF
# Outline: as §1
# EHF = biological target: T5, EHF (Homo sapiens, UniProt Q9NZC4 1-300)
# T5 sequence: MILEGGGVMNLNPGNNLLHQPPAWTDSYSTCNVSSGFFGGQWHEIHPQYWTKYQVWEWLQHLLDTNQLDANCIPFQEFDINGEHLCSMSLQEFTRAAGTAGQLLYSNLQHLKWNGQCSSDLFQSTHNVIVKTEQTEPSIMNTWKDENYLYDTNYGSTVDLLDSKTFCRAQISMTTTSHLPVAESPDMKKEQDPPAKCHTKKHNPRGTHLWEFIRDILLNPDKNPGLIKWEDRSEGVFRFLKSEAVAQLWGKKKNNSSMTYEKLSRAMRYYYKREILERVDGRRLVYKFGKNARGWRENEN
# Outline: as §1
# SPI1 = SPI1 (Homo sapiens, UniProt P17947 1-270)
# Outline: as §1
# SPIB = SPIB (Homo sapiens, UniProt Q01892 1-262)
# Chain of SPIB (Q01892 whole entry): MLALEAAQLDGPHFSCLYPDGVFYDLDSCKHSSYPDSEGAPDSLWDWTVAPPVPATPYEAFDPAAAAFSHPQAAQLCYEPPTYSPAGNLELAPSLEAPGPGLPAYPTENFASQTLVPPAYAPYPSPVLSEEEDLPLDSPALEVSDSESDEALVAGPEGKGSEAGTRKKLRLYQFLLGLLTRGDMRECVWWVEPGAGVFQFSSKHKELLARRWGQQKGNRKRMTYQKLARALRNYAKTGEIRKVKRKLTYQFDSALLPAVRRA
# Outline: as §1
# ETV5 = ETV5 (Homo sapiens, UniProt P41161 1-510)
# Chain of ETV5 (P41161 whole entry): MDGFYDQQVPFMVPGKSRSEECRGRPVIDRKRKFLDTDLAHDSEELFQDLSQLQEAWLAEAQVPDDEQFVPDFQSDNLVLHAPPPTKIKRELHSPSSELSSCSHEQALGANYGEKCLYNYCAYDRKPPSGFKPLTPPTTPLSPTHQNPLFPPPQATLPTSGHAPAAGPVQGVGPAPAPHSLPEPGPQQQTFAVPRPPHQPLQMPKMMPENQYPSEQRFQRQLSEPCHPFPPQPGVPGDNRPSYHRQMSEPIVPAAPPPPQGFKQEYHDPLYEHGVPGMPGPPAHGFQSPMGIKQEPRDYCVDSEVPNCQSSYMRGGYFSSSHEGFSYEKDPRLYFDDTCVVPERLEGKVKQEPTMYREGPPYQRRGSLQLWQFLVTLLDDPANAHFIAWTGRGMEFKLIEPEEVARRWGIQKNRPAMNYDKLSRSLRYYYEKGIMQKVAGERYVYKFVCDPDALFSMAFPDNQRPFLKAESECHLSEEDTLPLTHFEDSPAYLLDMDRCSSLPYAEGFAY
# Outline: as §1
# ELF4 = ELF4 (Homo sapiens, UniProt Q99607 1-663)
# Chain of ELF4 (Q99607 whole entry): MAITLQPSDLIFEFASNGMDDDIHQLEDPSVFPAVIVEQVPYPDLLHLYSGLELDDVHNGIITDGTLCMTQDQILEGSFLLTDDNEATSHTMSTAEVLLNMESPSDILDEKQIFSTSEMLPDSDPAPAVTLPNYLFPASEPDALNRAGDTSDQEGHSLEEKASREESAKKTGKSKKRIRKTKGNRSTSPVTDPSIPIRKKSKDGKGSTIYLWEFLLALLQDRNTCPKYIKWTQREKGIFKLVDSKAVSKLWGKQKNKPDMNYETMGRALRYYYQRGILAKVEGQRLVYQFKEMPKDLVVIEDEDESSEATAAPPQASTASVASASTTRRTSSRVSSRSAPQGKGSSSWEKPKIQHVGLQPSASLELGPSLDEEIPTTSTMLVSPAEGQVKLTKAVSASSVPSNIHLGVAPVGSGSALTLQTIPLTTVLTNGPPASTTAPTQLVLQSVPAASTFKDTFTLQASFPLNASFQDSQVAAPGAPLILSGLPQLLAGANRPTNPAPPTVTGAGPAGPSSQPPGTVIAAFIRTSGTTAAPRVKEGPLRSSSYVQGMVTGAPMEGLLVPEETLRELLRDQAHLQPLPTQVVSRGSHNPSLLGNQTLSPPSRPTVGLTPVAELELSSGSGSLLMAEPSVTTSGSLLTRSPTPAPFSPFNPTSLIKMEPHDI
# Outline: as §1
# ELF3 = biological target: T6, ELF3 (Homo sapiens, UniProt P78545 1-371)
# T6 sequence: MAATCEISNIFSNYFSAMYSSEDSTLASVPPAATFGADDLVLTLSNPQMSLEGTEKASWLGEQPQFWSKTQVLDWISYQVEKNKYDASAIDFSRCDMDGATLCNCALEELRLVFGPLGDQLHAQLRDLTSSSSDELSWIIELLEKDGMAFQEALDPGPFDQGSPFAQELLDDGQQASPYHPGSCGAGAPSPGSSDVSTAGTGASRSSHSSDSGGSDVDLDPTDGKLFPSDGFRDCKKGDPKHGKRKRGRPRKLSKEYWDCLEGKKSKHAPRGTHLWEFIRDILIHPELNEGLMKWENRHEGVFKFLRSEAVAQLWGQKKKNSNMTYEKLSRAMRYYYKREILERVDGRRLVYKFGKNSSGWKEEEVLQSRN
# Outline: as §1
# ETV1 = ETV1 (Homo sapiens, UniProt P50549 1-477)
# Chain of ETV1 (P50549 whole entry): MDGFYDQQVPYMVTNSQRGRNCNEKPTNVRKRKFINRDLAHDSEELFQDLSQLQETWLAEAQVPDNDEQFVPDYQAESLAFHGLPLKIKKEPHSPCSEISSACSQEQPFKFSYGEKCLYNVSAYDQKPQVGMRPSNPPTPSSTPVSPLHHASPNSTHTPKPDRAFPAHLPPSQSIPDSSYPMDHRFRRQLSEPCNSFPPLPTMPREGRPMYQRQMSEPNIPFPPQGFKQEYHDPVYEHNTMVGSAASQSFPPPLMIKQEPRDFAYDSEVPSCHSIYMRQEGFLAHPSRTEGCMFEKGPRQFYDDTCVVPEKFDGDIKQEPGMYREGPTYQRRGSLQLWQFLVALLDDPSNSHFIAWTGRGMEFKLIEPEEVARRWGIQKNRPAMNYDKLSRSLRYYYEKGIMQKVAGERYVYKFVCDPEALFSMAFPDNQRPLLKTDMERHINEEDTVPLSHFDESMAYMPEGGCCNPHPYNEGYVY
# Outline: as §1
# ERF = biological target: T7, ERF (Homo sapiens, UniProt P50548 1-548)
# T7 sequence: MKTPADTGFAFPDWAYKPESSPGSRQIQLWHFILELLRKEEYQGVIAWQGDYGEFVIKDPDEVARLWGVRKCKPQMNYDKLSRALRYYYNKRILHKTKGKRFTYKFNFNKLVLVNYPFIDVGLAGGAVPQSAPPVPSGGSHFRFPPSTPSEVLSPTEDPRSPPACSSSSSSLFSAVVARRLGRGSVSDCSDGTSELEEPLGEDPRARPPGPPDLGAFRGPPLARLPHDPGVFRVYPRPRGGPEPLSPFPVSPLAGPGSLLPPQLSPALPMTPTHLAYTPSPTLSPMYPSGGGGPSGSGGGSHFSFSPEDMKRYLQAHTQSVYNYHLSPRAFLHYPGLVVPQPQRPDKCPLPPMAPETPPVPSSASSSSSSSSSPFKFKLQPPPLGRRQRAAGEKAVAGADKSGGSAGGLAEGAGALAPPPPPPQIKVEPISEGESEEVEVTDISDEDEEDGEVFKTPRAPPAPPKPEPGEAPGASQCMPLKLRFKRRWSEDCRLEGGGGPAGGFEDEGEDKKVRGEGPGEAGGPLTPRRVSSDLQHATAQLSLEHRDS
# Outline: as §1
# ETV3L = biological target: T8, ETV3L (Homo sapiens, UniProt Q6ZN32 1-361)
# T8 sequence: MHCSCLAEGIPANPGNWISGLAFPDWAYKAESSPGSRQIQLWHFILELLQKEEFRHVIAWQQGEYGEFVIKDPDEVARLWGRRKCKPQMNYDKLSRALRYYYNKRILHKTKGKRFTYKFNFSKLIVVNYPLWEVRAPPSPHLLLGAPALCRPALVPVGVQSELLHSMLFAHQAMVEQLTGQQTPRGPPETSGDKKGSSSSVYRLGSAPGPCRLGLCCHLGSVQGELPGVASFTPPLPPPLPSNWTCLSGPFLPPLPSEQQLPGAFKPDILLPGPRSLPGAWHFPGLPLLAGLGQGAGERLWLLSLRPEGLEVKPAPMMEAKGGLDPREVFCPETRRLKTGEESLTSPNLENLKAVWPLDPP
# Outline: as §1
# ETS2 = biological target: T9, ETS2 (Homo sapiens, UniProt P15036 1-469)
# T9 sequence: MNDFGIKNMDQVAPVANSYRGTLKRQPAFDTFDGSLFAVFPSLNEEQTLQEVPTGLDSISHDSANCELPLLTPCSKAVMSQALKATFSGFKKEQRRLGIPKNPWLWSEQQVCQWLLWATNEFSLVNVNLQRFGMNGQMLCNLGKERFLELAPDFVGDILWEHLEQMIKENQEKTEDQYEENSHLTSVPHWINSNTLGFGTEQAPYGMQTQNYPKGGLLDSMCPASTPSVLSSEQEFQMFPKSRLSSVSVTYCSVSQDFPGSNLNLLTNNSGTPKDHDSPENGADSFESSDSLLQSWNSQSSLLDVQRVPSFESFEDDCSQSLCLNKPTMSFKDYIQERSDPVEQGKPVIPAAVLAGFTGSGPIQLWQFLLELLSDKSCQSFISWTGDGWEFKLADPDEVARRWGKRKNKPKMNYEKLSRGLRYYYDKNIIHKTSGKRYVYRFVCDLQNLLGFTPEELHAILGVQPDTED
# Outline: as §1
# ETV7 = biological target: T10, ETV7 (Homo sapiens, UniProt Q9Y603 1-341)
# T10 sequence: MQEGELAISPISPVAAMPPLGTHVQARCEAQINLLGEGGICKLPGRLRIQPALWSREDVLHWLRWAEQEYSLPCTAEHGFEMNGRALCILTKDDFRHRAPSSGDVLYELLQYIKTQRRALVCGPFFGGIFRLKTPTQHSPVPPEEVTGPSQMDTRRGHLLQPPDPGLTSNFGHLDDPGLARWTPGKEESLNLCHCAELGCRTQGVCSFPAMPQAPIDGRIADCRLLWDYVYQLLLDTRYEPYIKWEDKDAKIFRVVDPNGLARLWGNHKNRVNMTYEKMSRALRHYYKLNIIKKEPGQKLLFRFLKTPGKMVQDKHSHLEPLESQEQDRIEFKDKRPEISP
# Outline: as §1
# ETV3 = biological target: T11, ETV3 (Homo sapiens, UniProt P41162-2 1-143)
# T11 sequence: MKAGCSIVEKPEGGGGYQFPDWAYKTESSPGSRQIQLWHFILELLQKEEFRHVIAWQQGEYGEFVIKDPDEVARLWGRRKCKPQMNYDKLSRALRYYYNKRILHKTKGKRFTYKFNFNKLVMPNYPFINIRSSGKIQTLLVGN
# Outline: as §1
# ETV6 = ETV6 (Homo sapiens, UniProt P41212 1-452)
# Chain of ETV6 (P41212 whole entry): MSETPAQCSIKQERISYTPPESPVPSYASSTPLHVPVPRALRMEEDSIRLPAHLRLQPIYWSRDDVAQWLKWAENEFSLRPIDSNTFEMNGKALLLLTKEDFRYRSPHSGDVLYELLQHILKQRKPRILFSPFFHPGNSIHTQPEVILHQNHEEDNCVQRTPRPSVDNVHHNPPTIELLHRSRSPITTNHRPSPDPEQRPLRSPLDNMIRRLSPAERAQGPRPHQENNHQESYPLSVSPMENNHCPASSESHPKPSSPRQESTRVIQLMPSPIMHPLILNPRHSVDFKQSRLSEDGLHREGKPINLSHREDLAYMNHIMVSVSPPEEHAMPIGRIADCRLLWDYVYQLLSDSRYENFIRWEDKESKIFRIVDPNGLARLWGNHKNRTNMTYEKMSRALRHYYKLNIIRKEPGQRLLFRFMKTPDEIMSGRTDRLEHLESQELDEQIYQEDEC
# Outline: as §1
sequence,measurement,setting,value
GTAGCT,binding signal,FLI1,"1.15 fold enrichment (6-mer frequency, TF over GST control)"
same,binding signal,ELK1,"1.08 fold enrichment (6-mer frequency, TF over GST control)"
same,binding signal,GABPA,"1.12 fold enrichment (6-mer frequency, TF over GST control)"
same,binding signal,ERG,"1.05 fold enrichment (6-mer frequency, TF over GST control)"
same,binding signal,ELF1,"1.06 fold enrichment (6-mer frequency, TF over GST control)"
same,binding signal,EHF,"1.12 fold enrichment (6-mer frequency, TF over GST control)"
same,binding signal,SPI1,"1.09 fold enrichment (6-mer frequency, TF over GST control)"
same,binding signal,SPIB,"1.18 fold enrichment (6-mer frequency, TF over GST control)"
same,binding signal,ETV5,"1.14 fold enrichment (6-mer frequency, TF over GST control)"
same,binding signal,ELF4,"1.1 fold enrichment (6-mer frequency, TF over GST control)"
same,binding signal,ELF3,"1.18 fold enrichment (6-mer frequency, TF over GST control)"
same,binding signal,ETV1,"1.13 fold enrichment (6-mer frequency, TF over GST control)"
same,binding signal,ERF,"1.1 fold enrichment (6-mer frequency, TF over GST control)"
same,binding signal,ETV3L,"1.08 fold enrichment (6-mer frequency, TF over GST control)"
same,binding signal,ETS2,"1.13 fold enrichment (6-mer frequency, TF over GST control)"
same,binding signal,ETV7,"1.12 fold enrichment (6-mer frequency, TF over GST control)"
same,binding signal,ETV3,"1.09 fold enrichment (6-mer frequency, TF over GST control)"
same,binding signal,ETV6,"1.06 fold enrichment (6-mer frequency, TF over GST control)"
